From PubChem
PTAP TSG101 blk: qHTS Assay for Iinhibitors of HIV-1 Budding by Blocking the Interaction of PTAP/TSG101; 340,000 tested, under 10 active; Fluorescence polarization, FITC-PTAP peptide / Tsg101 binding; Potency, µM (titrated, usually from 115 µM), without a hit: at the top dose activity change, negative = inhibition, usual class: inhibitors; AID 493005, 2010; active = well fitted inhibition curve with a large enough effect in the main read-out, with a control signal flat, not every such curve was filed as active; inconclusive = small, poorly fitted or top-dose-only effect, or effect the other way, or a change in a side signal; inactive = no such curve, though single readings can be large or run the other way; also: potency is read from the fitted curve at half-maximal effect; % of control where 0% means no effect
Target sequence (Q99816 whole entry, looked up): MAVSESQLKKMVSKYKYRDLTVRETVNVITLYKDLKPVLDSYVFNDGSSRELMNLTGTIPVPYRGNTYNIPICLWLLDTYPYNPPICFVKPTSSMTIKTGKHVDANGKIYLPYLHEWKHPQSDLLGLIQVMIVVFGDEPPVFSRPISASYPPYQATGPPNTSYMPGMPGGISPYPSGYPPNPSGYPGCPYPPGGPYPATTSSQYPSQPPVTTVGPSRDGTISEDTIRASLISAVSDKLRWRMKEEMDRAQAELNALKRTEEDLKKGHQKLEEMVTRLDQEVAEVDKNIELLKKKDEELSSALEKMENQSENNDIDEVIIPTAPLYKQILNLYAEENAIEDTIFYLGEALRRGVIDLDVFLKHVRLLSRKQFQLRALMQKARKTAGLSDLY
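Compounds were pin-transferred onto Tsg101 binding domain (10 uM final) in HEPES pH 7.5 buffer, then FITC-PTAP peptide was added at 50 nM final. After 20 min at RT, polarization reported peptide displacement across a qHTS concentration series.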
D3 ag: qHTS of D3 Dopamine Receptor Agonist: qHTS | D(3) dopamine receptor (Homo sapiens), P35462 | D3R DiscoveRx beta-arrestin cells, luminescence, 90 min | max activation, % | 410,000 compounds, 0.58% hits; in the data active = max activation above about 30%; also: 0% is about no effect
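Agonist mode: compounds and dopamine controls were applied to plated cells for 90 min at 37 degrees C after an overnight attachment at 1500 cells/well. Luminescent read-out followed 30 - 60 minutes at room temperature with DiscoveRx detection reagent.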
MmCpn inh: Inhibitors of TCP-1 ring complex (TRiC) of Methanococcus maripaludis (MmCpn): qHTS; 330,000 compounds, 0.031% hits; Chaperonin Mm-Cpn (Methanococcus maripaludis); purified Mm-Cpn ATPase, ADP Transcreener TR-FRET; Potency, µM (top dose mostly 76.9 µM), without a hit: at the highest dose activity, negative = inhibition, most hits filed as inhibitors; active = well fitted inhibition curve with a large enough effect; inconclusive = small, poorly fitted or top-dose-only effect; also: potency is read from the fitted curve at half-maximal effect; % is scaled to controls: 0 for no effect and ±100 for the full control effect; nearly all actives have a fitted effect of over 80% in size
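Reaction buffer contained 30 mM Tris pH 7.4, 100 mM KCl, 5 mM MgCl2 and 1 mM DTT. Mm-CPN (25 nM final) hydrolysed 10 uM ATP over 30 min at 37°C; ADP was read by HTRF.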
Rango release inh: qHTS Assay for Inhibitors of RanGTP induced Rango (Ran-regulated importin-beta cargo) - Importin beta complex dissociation | Snurportin-1 (Homo sapiens) + GTP-binding nuclear protein Ran (Homo sapiens) + Importin … | Biochemical FRET Rango-importin beta, RanGTP-induced dissociation | Potency, µM (top dose mostly 46.1 µM), without a hit: at the highest dose activity change, negative = inhibition | 340,000 compounds, 0.071% hits; also: potency is read from the fitted curve at half-maximal effect; % of control where 0% means no effect; nearly all actives have a fitted effect of over 45% in size
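Rango (0.1 uM)–importin beta (0.25 uM) complex; RanGTP-RCC1 trigger; 45 min RT; CFP/YFP FRET read.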
Rango-impB inh: qHTS Assay for Inhibitors of Rango (Ran-regulated importin-beta cargo) - Importin beta complex formation; Rango CFP/YFP FRET sensor + importin beta, 45 min; Potency, µM (series often up to 92.2 µM), inactives show at the highest dose inhibition of complex formation; 340,000 compounds, 0.031% hits; AID 540263, 2011;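 also: potency is read from the fitted curve at half-maximal effect; 0% = DMSO wells and 100% = buffer wells lacking importin beta; nearly all actives have a fitted effect of over 15% in size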
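FRET biosensor Rango (snurportin 1 IBB between N-terminal EYFP and C-terminal Cerulean), 50 nM in PBS/1 mM DTT/0.02% Tween-20/0.1% BSA, preincubated 5 min RT with compound; 0.125 microM importin beta added, 45 min RT, CFP/YFP FRET ratio read.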
DRD3 antagonist: qHTS of D3 Dopamine Receptor Antagonist: qHTS; D3R cells, DiscoveRx beta-arrestin luminescence, antagonist mode; hits give low values; max response, negative = inhibition, %; 360,000 compounds, 2.5% hits; D(3) dopamine receptor (Homo sapiens), P35462; AID 652054, 2013; in the data active = max response below about -50%; inconclusive = no clear call, values can overlap the other calls; also: % is scaled to controls: 0 for no effect and ±100 for the full control effect
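Cells expressing the human receptor were seeded at 1500 cells/well, incubated overnight at 37 degrees C in 5% CO2, then exposed to library compounds with dopamine controls for 90 minutes at 37 degrees C before luminescent detection.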
* hit, by the source's call. In the library only some 2.9% were active in any assay of this set; here they are far more common. Unless noted, calls follow the shape of the full dose curve.

For CN1C(CC(=O)c2ccccc2)CCCC1CC(O)c1ccccc1 (stereo unspecified) the results were PTAP TSG101 blk 1%, D3 ag -46, MmCpn inh 0%, Rango release inh 16%, Rango-impB inh 3% and DRD3 antagonist -80*.
`COc1ccc(C(=O)Nc2ccc3c(c2)N(C2CCCC2)C(=O)c2ccccc2S3)cc1OC` gave D3 ag -9.
Screening CC(CN1CCCCC1)OC(=O)c1cccc(F)c1 (stereo unspecified) returned PTAP TSG101 blk -2%, D3 ag -24, MmCpn inh -7%, Rango release inh -19%, Rango-impB inh 1% and DRD3 antagonist -51*.
Screening CCCn1cc(S(=O)(=O)c2ccc(CC)cc2)c(=O)c2cc(F)c(N3CCN(C)CC3)cc21 returned D3 ag -12.
`O=C1OC(c2ccccc2)(c2ccc(O)cc2)c2ccccc21` (stereo unspecified) gave PTAP TSG101 blk 0%, D3 ag -4, Rango release inh 1%, Rango-impB inh 0% and DRD3 antagonist 4.
For c1cc(CN2CCCCC2)cc(OCCCNc2nc3ccccc3s2)c1 the results were PTAP TSG101 blk -6%, D3 ag -80, Rango release inh -23%, Rango-impB inh -3% and DRD3 antagonist -75*.
`CC(C)Oc1ccc(CNC(=O)C2CCN(C(=O)N3CC(C)Oc4ccccc43)CC2)cc1` (stereo unspecified) gave D3 ag 3.
C[C@@H]1C[C@H]2C3C[C@H](F)C4=CC(=O)C=CC4(C)[C@@]3(F)[C@@H](O)CC2(C)[C@@]1(O)C(=O)COC(=O)C(C)(C)C (stereo partly specified) was read as D3 ag -19.
`COc1ccc(C(C[N+](=O)[O-])c2c(-c3ccccc3)cc3ccccn23)cc1` (stereo unspecified) gave PTAP TSG101 blk 1%, D3 ag -3, MmCpn inh 0%, Rango release inh -5%, Rango-impB inh 4% and DRD3 antagonist -50*.
Cc1ccc(S(=O)(=O)c2nnn(CC(=O)Nc3ccccc3C)c2N)cc1C was read as D3 ag -13.
CN1CCN(C(c2ccccc2Cl)c2sc3nc(-c4ccco4)nn3c2O)CC1 (stereo unspecified) was read as D3 ag -9.
For Cc1cc(C)nc(SCC(=O)Nc2ccc(S(=O)(=O)Nc3ncccn3)cc2)n1 the results were PTAP TSG101 blk 0%, D3 ag 34*, MmCpn inh -2%, Rango release inh -12%, Rango-impB inh 0% and DRD3 antagonist 4.
`COc1ccc(OC)c(CNC(=O)CCCn2ccc3cc(S(=O)(=O)N4CCCC4)ccc32)c1` gave PTAP TSG101 blk -2%, D3 ag 1, MmCpn inh 0%, Rango release inh 6%, Rango-impB inh -1% and DRD3 antagonist 2.
For COc1ccccc1CNc1nc2cc(-c3ccc(OC)c(OC)c3)sc2c(=O)n1C the results were D3 ag 24 and DRD3 antagonist 103.
Screening O=C(CSc1nc2c([nH]c3ccccc32)c(=O)n1-c1ccc(F)cc1)N1CCCCCC1 returned D3 ag 33*.
Screening COc1ccccc1N1CCN(C2CCCN(C(=O)c3ccoc3C)C2)CC1 (stereo unspecified) returned D3 ag -28, MmCpn inh 1%, Rango release inh 6%, Rango-impB inh 3% and DRD3 antagonist -25.
For Cn1c(-c2ccc(Br)cc2)cnc1NCc1cccnc1 the results were PTAP TSG101 blk -4%, D3 ag -3, MmCpn inh -1%, Rango release inh -11%, Rango-impB inh 2% and DRD3 antagonist -62*.
`CC1(C)S[C@@H]2[C@H](NC(=O)[C@H](N)c3ccccc3)C(=O)N2[C@H]1C(=O)OCOC(=O)[C@@H]1N2C(=O)C[C@H]2S(=O)(=O)C1(C)C` gave D3 ag -4.
Screening Cc1cc(=O)n2nc(N3CCCC(C(=O)NCCCN4CCc5ccccc5C4)C3)sc2n1 (stereo unspecified) returned PTAP TSG101 blk -6%, D3 ag -17, MmCpn inh 1%, Rango release inh 5%, Rango-impB inh -1% and DRD3 antagonist -86*.
Screening CCOC(=O)c1scc(-c2ccccc2)c1S(=O)(=O)Nc1ccc(N(C)C)cc1 returned D3 ag -8.
For COc1ccc(-c2cc(=O)c3c(OC)c(OC)c(OC)c(OC)c3o2)cc1OC the results were PTAP TSG101 blk 2%, D3 ag 40*, MmCpn inh 0%, Rango release inh -11%, Rango-impB inh 0% and DRD3 antagonist 41.
`Cc1c(Cl)cccc1NC(=O)CCN1CCCCC1` gave PTAP TSG101 blk -8%, D3 ag -4, MmCpn inh 0%, Rango release inh 8%, Rango-impB inh 0% and DRD3 antagonist -58*.
Screening O=C(C1CCN(S(=O)(=O)c2cccc3nsnc23)CC1)N1CCn2c1nc1ccccc12 returned PTAP TSG101 blk -6%, D3 ag -22, MmCpn inh 0%, Rango release inh -8%, Rango-impB inh -3% and DRD3 antagonist -101*.
Fc1ccc([C@@H]2Nc3ccccc3[C@@H]3C=CC[C@@H]32)cc1 was read as D3 ag -3.
`CCOP(=O)(c1ccc(N(C)C)cc1)C(O)c1ccccc1F` (stereo unspecified) gave PTAP TSG101 blk -5%, D3 ag -14, MmCpn inh -1%, Rango release inh -20%, Rango-impB inh 5% and DRD3 antagonist -25.
For CNc1sc(C(=O)c2cccs2)c(N)c1-c1nc2ccccc2s1 the results were PTAP TSG101 blk -3%, D3 ag -7, MmCpn inh -4%, Rango release inh 10µM*, Rango-impB inh inconclusive and DRD3 antagonist inconclusive.
